High-throughput results as filed in PubChem.
Cruzain inh noDet = qHTS Assay for Promiscuous and Specific Inhibitors of Cruzain (without detergent); actives 2.3% (n = 200,000); purified cruzain, Z-FR-AMC fluorescence, no detergent; Cruzipain (Trypanosoma cruzi), P25779; AID 1476, 2009; Potency, µM, for the others: max response, negative = inhibition, usual class: inhibitors;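 note: plate controls were enzyme without inhibitor for no effect and buffer without enzyme for full effect; nearly all actives have a fitted effect of over 40% in size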
Target sequence (P25779 123-467 limits assumed): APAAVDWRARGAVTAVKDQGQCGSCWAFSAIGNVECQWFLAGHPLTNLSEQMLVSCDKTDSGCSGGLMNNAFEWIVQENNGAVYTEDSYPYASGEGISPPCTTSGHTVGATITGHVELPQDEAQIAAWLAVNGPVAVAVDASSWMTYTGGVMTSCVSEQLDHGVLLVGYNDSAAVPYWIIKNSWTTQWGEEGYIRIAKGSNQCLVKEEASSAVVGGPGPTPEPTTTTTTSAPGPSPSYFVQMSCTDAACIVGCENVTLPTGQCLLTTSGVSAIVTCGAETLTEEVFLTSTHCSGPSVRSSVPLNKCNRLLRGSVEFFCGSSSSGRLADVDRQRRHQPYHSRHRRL
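Detergent-free condition (0.00005% Triton X-100) in acetate buffer pH 5.5 with DTT. 1.5 nM enzyme and compound were pre-mixed 15 min, then 2 uM Z-FR-AMC substrate added; reaction progress from fluorescence change between first and third reads (60 s).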
Cruzain inh Det = qHTS Assay for Promiscuous and Specific Inhibitors of Cruzain (with detergent). Cruzipain (Trypanosoma cruzi), P25779. purified cruzain, Z-FR-AMC fluorescence, 0.01% Triton. Potency, µM, for the others: max response, negative = inhibition, most hits filed as inhibitors. actives 0.43% (n = 200,000);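 note: plate controls were neutral wells for no effect and buffer without enzyme for full effect; nearly all actives have a fitted effect of over 40% in size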
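Purified cruzain (1.5 nM final) was preincubated with compounds for 15 min at room temperature in 100 mM sodium acetate pH 5.5, 5 mM DTT, 0.01% Triton X-100. Reaction started with 2 uM Z-FR-AMC; AMC fluorescence change over 60 s gave activity.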
Numbers without * were called inactive; u = inconclusive. Rows were chosen to be rich in hits. Some 2.4% of all compounds tested hit in one or more screens of this group. Calls come from the whole dose curve; as a rule, active = well fitted curve in the direction sought with a large enough effect; inconclusive = small, poorly fitted or top-dose-only effect, or another doubt; inactive = no such curve, though single readings can be large; an effect the other way counts as inactive or inconclusive. Potency is the fitted concentration of half-maximal effect.

SMILES	Cruzain inh noDet	Cruzain inh Det
Cc1oc(-c2ccccc2)nc1C(=O)Nc1nccs1	-10%	-1%
Cc1cc(N2CCC(C)CC2)nc2ccc(NC(=O)Cc3c(F)cccc3Cl)cc12	2%	0%
CC(C)c1ccc(Nc2ncnc3c2c(-c2ccccc2)cn3-c2ccccc2)cc1	-13%	0%
CCOC(=O)c1c(NC(=O)c2cc(CC)on2)sc(C)c1C	-3%	-2%
Cn1c(SCC(=O)Nc2ccccc2)nc(O)cc1=O	-11%	-4%
CCCCC/C=C\C/C=C\C/C=C\C=C\[C@@H](O)CCCC(=O)O	-2%	4%
Cc1ccc(-c2cc(-c3ccccc3)c3c(N)c(S(C)(=O)=O)sc3n2)cc1	u	-8%
CCOc1ccc(-c2nnc(SCC(=O)NCc3ccccc3)o2)cc1	-8%	-4%
Cc1ccc(C(=O)Cn2nnc3c(sc4nc5c(c(-c6ccccc6)c43)CCC5)c2=O)cc1	20µM*	-3%
C/C(CC(=O)Nc1ccc(OCc2ccccc2)cc1)=N\NC(=O)C(=O)Nc1cccc(C)c1	32µM*	-2%
O=C(Cc1ccccc1)Nc1cccc(N2CCCC2)c1	25µM*	-29%
O=C(Nc1ccc(SC(F)F)cc1)c1cc(-c2ccc3c(c2)OCCO3)on1	7.9µM*	0%
Cc1nn(-c2ccccn2)c2c1C(c1c(F)cccc1Cl)C1=C(N2)c2ccccc2C1=O (configuration not stated)	25µM*	-6%
CCc1cc2c(-c3ccccc3)cc(=O)oc2cc1OC(=O)c1cccs1	-2%	3%
CCCc1[nH]nc2c1C(c1cccc(OC(=O)c3ccco3)c1)C(C#N)=C(N)O2 (configuration not stated)	20µM*	u
N/C(=N\N=C\c1ccnc2ccccc12)SC1CC(=O)N(c2ccc(Br)cc2)C1=O (configuration not stated)	10µM*	-20%
COc1cccc(C(=O)Nc2ccc(-n3nncc3-c3ccc(Br)cc3)cc2)c1OC	-8%	-1%
O=C(Nc1nc(-c2ccccc2)cs1)C1CCCCN1S(=O)(=O)c1ccc(Cl)cc1 (configuration not stated)	u	-3%
O=C(CSc1nc2c(sc3ccccc32)c(=O)n1CCc1ccccc1)NCc1ccco1	5µM*	0%
O=C(NCc1ccccc1)c1ccc2nc(-c3ccco3)c(-c3ccco3)nc2c1	7.9µM*	u
COc1cc(-c2nnc(-c3cccs3)o2)cc(OC)c1OC	-1%	-1%
Cc1ccc(N=Nc2c(N)[nH]n3c(=O)cc(-c4ccccc4)nc23)cc1	-20%	-6%
CC(NC(=O)Cn1ccc2cc(S(=O)(=O)N3CCCCCC3)ccc21)c1ccccc1 (configuration not stated)	-25%	-8%
COc1cc(-c2noc(-c3ccc(N4CCN(C)CC4)c([N+](=O)[O-])c3)n2)cc(OC)c1OC	1%	-2%
CC1CCN(S(=O)(=O)c2ccc3c(c2)N(CC(=O)N2CCN(c4ccc(Cl)cc4)CC2)C(=O)CO3)CC1	14%	-5%
SMILES	Cruzain inh noDet	Cruzain inh Det
CN(C)c1ccc(-c2cc(NCc3cccnc3)ncn2)cc1	-26%	u
O=C(CSc1ncc2c(n1)-c1ccccc1N(Cc1ccc(F)cc1)S2(=O)=O)c1ccc(Cl)cc1	25µM*	1%
COc1cc(C(=O)O/N=C2\C=CC(=O)C(C)=C2)cc(OC)c1OC	-17%	u
c1cc2c3c(cccc3c1)NC1(CCCCC1)N2	7.9µM*	0%
Cc1cccc(-n2c(/C=C/c3c(C)[nH]c4ccccc34)nc3ccccc3c2=O)c1	-3%	0%
COc1cccc(-c2nc(-c3ccccc3)[nH]c(=O)c2C#N)c1	-8%	5%
CC1CCN(S(=O)(=O)c2ccc3nc(Nc4ccc(C#N)cc4)ccc3c2)CC1	32µM*	-6%
O=C(Nc1nc(-c2ccccc2)cs1)c1cccnc1	-7%	3%
O=C(Cn1c(=O)nc(-c2ccccc2)c2cc(Cl)ccc21)N1CCN(c2ccccc2F)CC1	-4%	0%
O=C(COC(=O)/C=C/c1ccccc1[N+](=O)[O-])Nc1ccc(OCc2ccccc2)cc1	25µM*	3%
OCCCc1nc2ccccc2n1CCCCOc1ccccc1	-1%	-5%
CCN(CC)CCNC(=O)C(=O)Nc1c2c(nn1-c1ccc(F)cc1)CSC2	3%	-8%
COC(=O)c1ccc(C2Nc3c(C)cc(C)cc3C3C=CCC32)cc1 (configuration not stated)	-3%	-6%
Cc1ccc(C)c(CN2C(=O)c3ccccc3S(=O)(=O)c3ccc(C(=O)Nc4ccccc4C(F)(F)F)cc32)c1	u	-5%
COc1ccc(-c2cc(-c3ccccc3)nc(SCC(=O)Nc3ccccc3F)c2C#N)cc1	-6%	1%
CCOc1ccccc1NC(=O)c1cc(=O)c2ccc(C)cc2o1	-5%	-2%
CC12C=CC(=O)C=C1[C@@H](F)CC1C2C(O)CC2(C)C1CC[C@]2(O)C(=O)CO (some centres not stated)	-3%	0%
COc1ccccc1C(=O)NNC(=S)NC(=O)c1sc2ccccc2c1Cl	10µM*	8%
